High-throughput results (PubChem BioAssay)
D2 ag-1: activates the human D2 dopamine receptor; HEK293 T-REx D2 cells, calcium flux agonist mode; activation, % at 2 µM; actives 0.53% (n = 340,000); P14416;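 active means activation over 3 SD above normal in the single-dose calcium agonist read, cut at about 30% in these data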; further: 0% is about no effect
Target sequence (P14416 whole entry, looked up): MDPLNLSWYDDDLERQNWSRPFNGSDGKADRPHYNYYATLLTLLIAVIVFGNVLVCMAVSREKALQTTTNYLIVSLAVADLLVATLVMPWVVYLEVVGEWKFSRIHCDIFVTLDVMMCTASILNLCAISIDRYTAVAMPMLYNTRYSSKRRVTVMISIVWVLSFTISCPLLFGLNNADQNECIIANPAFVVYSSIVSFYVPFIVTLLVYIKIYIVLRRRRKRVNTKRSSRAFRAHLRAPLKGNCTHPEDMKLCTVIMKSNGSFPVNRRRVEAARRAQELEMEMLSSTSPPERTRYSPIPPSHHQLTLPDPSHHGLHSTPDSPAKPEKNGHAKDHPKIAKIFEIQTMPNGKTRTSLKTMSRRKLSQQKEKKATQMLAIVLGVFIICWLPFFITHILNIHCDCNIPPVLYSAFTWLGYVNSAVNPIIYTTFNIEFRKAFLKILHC
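In this primary screen, compounds producing a positive calcium signal within 180 s of addition to tetracycline-induced, force-coupled HEK293 Trex D2 cells are flagged; cells are dye-loaded with a no-wash calcium kit beforehand.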
D2 PAM-1: positive allosteric modulators of human D2 dopamine receptor; actives 0.23% (n = 360,000); AID 624464; potentiation, % (no concentration beside the values); DiscoveRx D2 beta-arrestin cells, luminescence, 90 min; 100% = 57 uM dopamine signal; in the data active means potentiation above about 50%; inconclusive means mostly about 30% to 49%
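PathHunter D2 cells, attached overnight at 37 deg C, received compound in DMSO plus dopamine at EC20 (50 nM final) for 90 min at 37 deg C. Beta-arrestin recruitment was read as luminescence after 1 h with detection reagent at ambient temperature.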
D2 antagonist: antagonists of human D2 dopamine receptor | P14416 | HEK293 TREx D2 cells, calcium flux, dopamine EC80 | inhibition, % at 10 µM | actives 2% (n = 340,000) | AID 485344; in the data active means inhibition above about 30%; inactive means below that, where a call was filed; further: 0% is about no effect
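Calcium flux kinetic readout in an inducible HEK293 TREx D2 line plated overnight at 30 C. After 180 s compound exposure, an EC80 dopamine challenge follows with another 180 s kinetic read to detect antagonism.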
D2 ag-2: human D2 receptor agonism in beta-arrestin assay. activation, % (test concentration not listed). P14416. DiscoveRx PathHunter D2 beta-arrestin, luminescence, 90 min; 100% = 57 uM dopamine signal. actives 0.084% (n = 360,000); in the data active means activation above about 40%; inconclusive means between about 15% and that limit
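Agonist mode: compounds alone added to overnight-plated D2 PathHunter cells for 90 min at 37 C, with 57 uM final dopamine (EC100) defining full response. Beta-arrestin recruitment detected by chemiluminescent reagent, read after 1 h at ambient temperature.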
D2 PAM-2: positively modulates the human D2 dopamine receptor allosterically; P14416; HEK293 T-REx D2, calcium flux, EC20 dopamine potentiation; potentiation, % at 10 µM; actives 0.34% (n = 340,000); AID 485347;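 active means potentiation over 3 SD above the plate norm, cut at about 30% in these data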; further: 0% is about no effect
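Primary screen. Calcium kinetics in induced HEK293 T-REx D2 cells: compound pre-addition 180 s, EC20 dopamine, 180 s more.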
* hit, by the source's call; u = inconclusive; x = no result given. In the library only some 2.4% were active in any assay of this set; here they are far more common.

SMILES | D2 ag-1 | D2 PAM-1 | D2 antagonist | D2 ag-2 | D2 PAM-2
COC(=O)C(CCSC)NC(=O)C1CCN(c2ncnc3c2nc2n3CCCCC2)CC1 (stereo not drawn) | 0 | x | x | x | -5
O=[N+]([O-])c1ccc(/C=N/n2cnc3ccccc32)s1 | 1 | 64* | -12 | u | 8
CC(=O)Nc1ccc(NS(=O)(=O)c2ccc(C)cc2)cc1[N+](=O)[O-] | -1 | -7 | -3 | -1 | 0
Cc1cc(NC(=O)NC(=O)c2cccc(OC(F)(F)C(F)F)c2)n[nH]1 | 1 | -7 | -2 | -5 | -5
N#Cc1c(/N=C/C=C/c2ccccc2)sc2c1CCCC2 | 1 | 27 | -11 | u | 31*
Cc1cccc(C)c1OCC(=O)NNC(=O)CCNC(=O)c1ccc(Br)cc1 | 0 | 64* | -3 | -5 | 0
O=C(CN1CCC2(CC1)OCCO2)c1ccc2cc[nH]c2c1 | 2 | -9 | -5 | -2 | 2
COc1ccccc1N1CCN(CC(O)COCc2cccs2)CC1 (stereo not drawn) | 2 | -10 | 81* | -1 | -33
CC(=O)/C(=N\Nc1ccccc1)Oc1ccc([N+](=O)[O-])cc1 | 0 | 1 | 11 | 0 | 34*
Cc1ccc(C(=O)COC(=O)c2cccc(NC(=O)c3ccc([N+](=O)[O-])cc3[N+](=O)[O-])c2)cc1 | 0 | 122* | 11 | u | 6
COc1ccccc1N1CCN(C2CCCN(S(=O)(=O)c3cccc(Cl)c3)C2)CC1 (stereo not drawn) | -1 | -49 | 53* | -3 | -27
CCOc1ccc(CN(C)CC(=O)Nc2ccc3c(c2)CCC3)cc1OC | 2 | -9 | 30* | -1 | -2
Cc1ccc(N(C(=O)c2snc(C(N)=O)c2N)C(C(=O)NCC2CCCO2)c2ccc(C)o2)c(C)c1 (stereo not drawn) | -2 | -3 | -8 | -2 | 2
O=C(c1cccs1)N1CCN=C1SCc1ccc(Cl)cc1 | 3 | -4 | 27 | -2 | -5
CCCNS(=O)(=O)c1ccc(OCC(=O)NCCCOC)cc1 | 1 | -3 | 30* | 1 | -14
Cc1ccc(SCC(=O)OCC(=O)N(C)CC(=O)Nc2ccc(F)cc2)cc1C | 12 | 10 | 38* | 0 | 6
N/C(Cc1ccc(Cl)cc1)=N\OC(=O)c1ccc2ccccc2c1 | 0 | 168* | -19 | u | 6
COc1ccc(-n2nc(C(=O)N(C)C)nc2-c2ccccc2)cc1 | 0 | 0 | 31* | 9 | 9
c1ccc(-c2cn(-c3ccccc3)c3[n+]2CCS3)cc1 | -1 | -9 | 4 | -2 | 8
Cc1cc(C(N)=O)c2ccccc2n1 | -1 | 8 | 50* | 2 | -14
Oc1c(Cl)cc(Cl)c2c1NCCC2 | 1 | 17 | 39* | u | 1
Cc1nc2ccccc2c(=O)n1/N=C/c1ccc(O)c(O)c1O | 0 | 10 | 6 | 48* | 0
Cc1ccc(-c2nc(CS(=O)(=O)CC(=O)Nc3ccc(Br)cc3F)c(C)o2)cc1 | -1 | x | x | x | -9
Cc1ccc(S(=O)(=O)N2CCN(C(=O)COC(=O)/C=C/c3ccc(F)cc3)CC2)c(C)c1 | 0 | -11 | 3 | 1 | 5
O=c1[nH]c(C2CCN(S(=O)(=O)c3ccccc3)CC2)nc2c1nnn2Cc1cccc(Cl)c1 | 0 | -1 | 32* | 1 | 5
SMILES | D2 ag-1 | D2 PAM-1 | D2 antagonist | D2 ag-2 | D2 PAM-2
CN1/C(=C\C(=O)Nc2ccc(Cl)cc2)C(C)(C)c2ccccc21 | 0 | -1 | 1 | 4 | 6
Fc1ccc(-c2csc(N3CCOCC3)n2)cc1 | -2 | -2 | -1 | -1 | 6
Clc1ccccc1CSc1nc(NCCc2ccccc2)c2ccccc2n1 | 0 | x | x | x | 2
COc1ccc(C(=O)Nc2cc(C(F)(F)F)ccc2-n2cnc3ccccc32)cc1 | 0 | -5 | -3 | 2 | 13
CCN1CCN(c2ccc(Cl)cc2NC(=O)c2ccc(-n3nc(C)cc3C)cc2)CC1 | 0 | -3 | 11 | -1 | -11
CC1CC(C)CN(CCCNC(=O)Cn2ncc3c(=O)oc4ccccc4c32)C1 (stereo not drawn) | 1 | -11 | 4 | -9 | -6
COc1ccc(NC(C)=O)cc1NC(=O)CN1CCN(S(=O)(=O)c2ccc(C(C)C)cc2)CC1 | 0 | -1 | 38* | 0 | -4
COc1ccc(C)cc1NC(=O)NC1CCN(Cc2ccccc2)CC1 | 1 | -20 | 75* | 0 | -26
CC(=O)Oc1ccccc1Cn1c(C)c(C(=O)NCc2cccc([N+](=O)[O-])c2)sc1=O | x | -2 | x | 4 | x
CCOC(=O)Cn1c(C)c(Br)c(=O)c2cccc(C)c21 | 0 | -27 | 31* | -3 | -11
O=C(COc1ccc(S(=O)(=O)N2CCCCC2)cc1)N1CCCC1 | 0 | -2 | 31* | -2 | -9
COc1ccc(-c2onc3ccc(Br)cc23)cc1 | 1 | 100* | -1 | u | 4
COc1cccc(C(=O)NC2CC3CCCC(C2)N3CC(=O)Nc2ccccc2C(F)(F)F)c1 (stereo not drawn) | 1 | -5 | -21 | 1 | -16
O=C(NCCc1ccc(O)c(O)c1)C1COc2ccccc2O1 (stereo not drawn) | 1 | 1 | -5 | 41* | 12
O=C(CSc1nc2nc[nH]c2c(=O)[nH]1)NC1CCCCC1 | 1 | -10 | 48* | -3 | -6
O=C1C=C(c2cccs2)C[C@H](c2ccccc2)[C@H]1n1nnc([N+](=O)[O-])n1 | -1 | 92* | -10 | u | 7
COC(=O)C1CSC2c3ccccc3C(=O)N12 (stereo not drawn) | x | -10 | x | -4 | x
O=C(Cn1nc2c(cc1=O)CCCC2)Nc1ccc(F)cc1F | 0 | x | x | x | -8
CC[C@@]12C(=O)N(c3cccc(Br)c3)C(=O)N1[C@H](c1ccc(Br)cc1)[C@@H]1C(=O)N(C(C)(C)C)C(=O)[C@@H]12 | 1 | -7 | 32* | -4 | -5
CCN(CC)c1ccc(NS(=O)(=O)c2ccc(-c3coc(C)n3)cc2)c(C)c1 | 0 | x | x | x | 10
O=C(O)/C=C/C(=O)N1CCN(S(=O)(=O)c2cccc(C(F)(F)F)c2)CC1 | 0 | u | 31* | 3 | 5
CCOc1cc(Br)c(C(C)NC(=O)c2cccnc2)cc1OCC (stereo not drawn) | x | -1 | x | -1 | x
